Results reported in PubChem BioAssay (NCATS).
Records with an inconclusive call do not appear. Active and inactive are the calls of the source. Unless noted, calls follow the shape of the dose curve; as a rule, active = well fitted cell-killing curve with a large enough effect; inconclusive = small, poorly fitted or top-dose-only effect; inactive = flat fitted curve, though single readings scatter.

Tests used:
[1] = Cell Viability - LYMP2-020 (AID 986);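 also: series mostly up to about 92 µM; cells exposed to compound for 24 h at 37 °C; plate controls were DMSO only for no effect and tetraoctylammonium bromide at 92 µM for full effect; nearly all actives have a fitted effect of over 55% in size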
In short: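 Acute cytotoxicity in a human lymphoblastoid line is scored as a concentration-dependent fall in cellular ATP after 24 hr at 37 C in complete medium. The positive control is tetraoctylammonium bromide, and potency is given as Hill-fit AC50.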

[2] = Cell Viability - LYMP2-022 (AID 987);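 also: cells exposed to compound for 24 hr; 0% = DMSO alone and full effect = tetraoctylammonium bromide at 92 µM; nearly all actives have a fitted effect of over 55% in size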
In short: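 Acute toxicity in a human lymphoblastoid line is scored as decreased intracellular ATP after 24 hr compound treatment at 37 C. ATP is measured by CellTiter-Glo luminescence; curves are fitted with the Hill equation to give AC50.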

[3] = Cell Viability - LYMP2-024 (AID 988);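 also: cells exposed to compound for 24 hr at 37 °C; plate controls were DMSO only for no effect and 92 µM tetraoctylammonium bromide for full effect; nearly all actives have a fitted effect of over 60% in size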
In short: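 Acute toxicity is measured as concentration-dependent loss of intracellular ATP in a human lymphoblastoid line treated 24 hours at 37 C. Luciferase luminescence quantifies ATP; AC50 values come from standard Hill-equation modelling.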

[4] = Cell Viability - LYMP2-026 (AID 989);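 also: cells exposed to compound for 24 h at 37 °C; % is scaled to controls: 0 for no effect and ±100 for the full control effect; nearly all actives have a fitted effect of over 50% in size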
In short: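 Concentration-dependent loss of intracellular ATP in human lymphoblastoid cells after 24 hr at 37 C, quantified by luciferase luminescence. AC50 derived from standard Hill equation.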

[5] = Cell Viability - LYMP1-002 - Assay at 24 hr (AID 993); also: % is scaled to controls: 0 for no effect and ±100 for the full control effect
In short: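 qHTS, LYMP1-002 lymphoblastoid, 24 h cpd, 37 C, CellTiter-Glo ATP luminescence; AC50 via Hill eq.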

[6] = Cell Viability - LYMP1-002 - Assay at 40 hr (AID 994);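 also: 0% = DMSO only and full inhibition = 92 µM tetraoctylammonium bromide; nearly all actives have a fitted effect of over 60% in size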
In short: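 Viability in the human lymphoblastoid line was measured as intracellular ATP via CellTiter-Glo after 40 hr compound exposure. Tetraoctylammonium bromide served as positive control.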

[7] = qHTS Assay for Identification of Small Molecule Inducers of Hypoxia Response (AID 2120; active = well fitted curve in the direction sought with a large enough effect in the signal ratio, with a control signal flat, not every such curve was filed as active; the % refers to the signal ratio; also: 0% is about no effect)
In short: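 Induction of beta-lactamase reporter activity was measured in CellSensor HRE-bla ME-180 cells after 17 h compound treatment at 37 degrees C, using CCF4 substrate and the 460nm/530nm emission ratio to derive AC50 values.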

[8] = molecular target: Estrogen receptor (Homo sapiens) (UniProt P03372); assay: qHTS assay for small molecule agonists of estrogen receptor alpha signaling (AID 588514; calls by dose curve;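 also: 0% = vehicle only and 100% = reference agonist; nearly all actives have a fitted effect of over 70% in size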)
Estrogen receptor (Homo sapiens), sequence (P03372 whole entry, looked up): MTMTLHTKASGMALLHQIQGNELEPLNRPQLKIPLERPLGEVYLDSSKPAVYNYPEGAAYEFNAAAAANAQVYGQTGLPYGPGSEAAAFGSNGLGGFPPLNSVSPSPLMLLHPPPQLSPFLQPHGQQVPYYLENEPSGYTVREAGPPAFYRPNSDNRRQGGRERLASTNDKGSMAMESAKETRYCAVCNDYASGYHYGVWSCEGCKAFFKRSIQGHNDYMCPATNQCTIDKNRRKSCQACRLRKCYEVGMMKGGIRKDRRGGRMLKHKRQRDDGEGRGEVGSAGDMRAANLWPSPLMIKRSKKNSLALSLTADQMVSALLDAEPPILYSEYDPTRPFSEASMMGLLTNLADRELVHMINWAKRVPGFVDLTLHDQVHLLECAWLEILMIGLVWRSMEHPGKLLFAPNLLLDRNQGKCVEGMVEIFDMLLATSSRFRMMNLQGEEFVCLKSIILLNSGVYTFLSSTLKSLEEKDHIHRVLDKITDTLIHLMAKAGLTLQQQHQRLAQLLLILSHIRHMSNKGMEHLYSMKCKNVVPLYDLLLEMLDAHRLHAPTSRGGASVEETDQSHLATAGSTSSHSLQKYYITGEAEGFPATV
In short: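 Reporter-gene assay. […] controls beta-lactamase in HEK 293 GripTite cells; after 18 hrs with compound, CCF4 substrate is added for 2 hrs and fluorescence is read.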

[9] = molecular target: Androgen receptor (Homo sapiens) (UniProt P10275); assay: qHTS assay for small molecule agonists of androgen receptor signaling (AID 588515; active = well fitted curve in the direction sought with a large enough effect in the signal ratio, with a control signal flat; the % refers to the signal ratio; also: % is scaled to controls: 0 for no effect and ±100 for the full control effect); settings: AR-UAS-bla HEK293, beta-lactamase ratio, agonist 16 h; active compounds read high
Androgen receptor (Homo sapiens), sequence (P10275 whole entry, looked up): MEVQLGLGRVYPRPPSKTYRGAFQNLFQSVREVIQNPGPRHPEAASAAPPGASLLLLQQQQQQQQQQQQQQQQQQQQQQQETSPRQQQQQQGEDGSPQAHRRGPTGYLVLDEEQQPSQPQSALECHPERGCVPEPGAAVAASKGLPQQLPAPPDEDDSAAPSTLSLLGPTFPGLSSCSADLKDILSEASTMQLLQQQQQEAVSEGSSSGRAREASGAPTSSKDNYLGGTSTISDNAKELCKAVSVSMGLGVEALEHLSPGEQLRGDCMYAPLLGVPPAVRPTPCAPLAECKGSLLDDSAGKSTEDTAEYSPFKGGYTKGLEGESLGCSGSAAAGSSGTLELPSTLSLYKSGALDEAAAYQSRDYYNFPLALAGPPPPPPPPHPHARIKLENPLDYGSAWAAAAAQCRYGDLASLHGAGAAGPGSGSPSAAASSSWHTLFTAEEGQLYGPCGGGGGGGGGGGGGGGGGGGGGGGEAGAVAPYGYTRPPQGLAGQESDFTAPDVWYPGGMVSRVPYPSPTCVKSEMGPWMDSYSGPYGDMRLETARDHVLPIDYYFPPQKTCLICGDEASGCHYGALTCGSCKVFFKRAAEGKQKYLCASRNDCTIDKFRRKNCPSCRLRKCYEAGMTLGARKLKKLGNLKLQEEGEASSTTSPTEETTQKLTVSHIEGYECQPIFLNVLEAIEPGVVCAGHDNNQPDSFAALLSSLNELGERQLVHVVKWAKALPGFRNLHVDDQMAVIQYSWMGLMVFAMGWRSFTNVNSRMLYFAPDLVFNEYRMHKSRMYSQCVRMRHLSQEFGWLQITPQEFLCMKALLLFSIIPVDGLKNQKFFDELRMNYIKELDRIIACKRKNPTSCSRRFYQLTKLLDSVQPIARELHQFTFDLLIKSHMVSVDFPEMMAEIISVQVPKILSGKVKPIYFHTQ
In short: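 EC50 and efficacy came from Hill fits of titrations (up to 92 uM) normalized to 30 nM R1881 as 100% and DMSO as 0%. Compound exposure was 16 h at 37 C on AR-UAS-bla HEK293 cells, with a 405/460/530 nm CCF4 fluorescence read.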

[10] = molecular target: Estrogen receptor (Homo sapiens) (UniProt P03372); assay: qHTS assay for small molecule antagonists of estrogen receptor alpha signaling (AID 588513; active = well fitted curve in the direction sought with a large enough effect in the signal ratio, with a control signal flat, not every such curve was filed as active; the % refers to the signal ratio; also: % is scaled to controls: 0 for no effect and ±100 for the full control effect)
In short: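 Antagonist-mode qHTS in ER-alpha-UAS-bla HEK 293 cells: compound titration, 0.5nM estradiol for 18 h, CCF4 fluorescence, Hill-derived IC50.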

[O-]/[N+](=N\O)c1ccccc1
inactive: Potency [1] | Potency [2] | Potency [3] | outcome [4] | Potency [5] | Potency [6] | outcome [7] | Potency [8]

O=C(O)c1ccccc1C(=O)O
inactive: Potency [1] | Potency [2] | Potency [3] | outcome [4] | Potency [5] | outcome [7] | Potency [8]

CCCCC=O
inactive: Potency [1] | Potency [2] | Potency [3] | outcome [4] | Potency [5] | Potency [6] | outcome [7]

CCCC(C)CO (stereo not drawn)
inactive: Potency [1] | Potency [3] | outcome [4] | Potency [5] | Potency [6] | outcome [7] | activation [9] -5.4%

C[C@@H]1CC2(OC[C@]3(C)O[C@H]23)O[C@H]2C[C@@]3(C)[C@@H]4CC[C@H]5C(C)(C)C(O[C@@H]6OC[C@@H](O)[C@H](O)[C@H]6O)CC[C@@]56C[C@@]46CC[C@]3(C)[C@@H]12 (stereo partly drawn)
inactive: Potency [2] | Potency [3] | outcome [4] | Potency [5] | Potency [6] | outcome [7] | Potency [8]

O=Cc1ccc(Cl)cc1
inactive: Potency [1] | Potency [2] | Potency [3] | outcome [4] | Potency [6] | outcome [7] | activation [9] -1.22%

Cc1cccc2sc(N)nc12
inactive: Potency [2] | Potency [3] | Potency [5] | Potency [6] | outcome [7] | outcome [10]

CC(=O)c1cc(C)oc1C
inactive: Potency [1] | Potency [2] | Potency [3] | outcome [4] | Potency [5] | outcome [7] | activation [9] -1.32%

O=Cc1ccc(CO)o1
inactive: Potency [1] | Potency [2] | Potency [3] | outcome [4] | Potency [5] | Potency [6] | outcome [7] | outcome [10]

CCC(C)=O
inactive: Potency [1] | Potency [2] | Potency [3] | outcome [4] | Potency [5] | outcome [7]

Nc1nc(CC(=O)O)cs1
inactive: Potency [1] | Potency [2] | Potency [3] | outcome [4] | Potency [5] | outcome [7]

O=Cc1ccccc1Cl
inactive: Potency [1] | Potency [2] | Potency [3] | outcome [4] | Potency [5] | outcome [7]

O=C(O)c1cccc([N+](=O)[O-])c1
inactive: Potency [1] | Potency [2] | Potency [3] | outcome [4] | Potency [5] | Potency [6] | outcome [7]

Cc1c(C(=O)O)cccc1[N+](=O)[O-]
inactive: Potency [1] | Potency [2] | Potency [3] | outcome [4] | Potency [5] | outcome [7] | activation [9] -4.24%

CC=C(Cl)Cl
inactive: Potency [1] | Potency [2] | Potency [3] | outcome [4] | Potency [5] | Potency [6] | outcome [7] | outcome [10]

Cc1ccc2nc(-c3ccc(N)cc3)sc2c1S(=O)(=O)O
inactive: Potency [1] | Potency [3] | outcome [4] | Potency [5] | Potency [6] | outcome [7] | outcome [10]

CC(=C/C=C/C(C)=C/C=C/C=C(C)/C=C/C=C(C)/C=C/C(=O)O)/C=C/C(=O)O
inactive: Potency [1] | Potency [2] | Potency [3] | Potency [5] | Potency [6] | outcome [7] | outcome [10] | activation [9] 17%

CC(C=O)Cc1ccc(C(C)(C)C)cc1 (stereo not drawn)
inactive: Potency [1] | Potency [2] | Potency [3] | outcome [4] | Potency [5] | Potency [6] | outcome [7] | activation [9] 8.05%

COC(=O)CCCC(=O)OC
inactive: Potency [1] | Potency [2] | Potency [3] | outcome [4] | Potency [5] | outcome [7]

CCOC(C)(C)C
inactive: Potency [2] | Potency [3] | outcome [4] | Potency [5] | Potency [6] | outcome [7] | outcome [10]

CCC(C)O (stereo not drawn)
inactive: Potency [1] | Potency [2] | Potency [3] | outcome [4] | Potency [5] | Potency [6] | outcome [7]

O=[N+]([O-])c1ccc(Cl)cc1Cl
inactive: Potency [1] | Potency [2] | Potency [3] | outcome [4] | Potency [5] | outcome [7]

NC=O
inactive: Potency [1] | Potency [2] | Potency [3] | outcome [4] | Potency [5] | outcome [7]

CCNc1ccccc1
inactive: Potency [1] | Potency [2] | Potency [3] | Potency [5] | Potency [6] | outcome [7] | activation [9] 1.96%

CC(=O)c1ccccn1
inactive: Potency [1] | Potency [2] | Potency [3] | outcome [4] | Potency [5] | Potency [6] | outcome [7]

O=[N+]([O-])c1ccc(CCO)cc1
inactive: Potency [5] | Potency [6] | outcome [7] | outcome [10] | Potency [8]

O=C(O)c1c(Cl)cccc1Cl
inactive: Potency [1] | Potency [2] | Potency [3] | outcome [4] | Potency [5] | Potency [6] | outcome [7]

Cc1ccc(C(=O)O)cc1
inactive: Potency [1] | Potency [2] | Potency [3] | outcome [4] | Potency [5] | Potency [6] | outcome [7]

CCCOCC(C)OCC(C)O (stereo not drawn)
inactive: Potency [1] | Potency [2] | Potency [3] | Potency [6] | outcome [7] | activation [9] 12.1%

CC(=O)CC(C)C
inactive: Potency [2] | Potency [3] | outcome [4] | Potency [5] | Potency [6] | outcome [7] | activation [9] 2.1%

Clc1ccc(Cl)c(Cl)c1Cl
inactive: Potency [1] | Potency [2] | Potency [3] | outcome [4] | Potency [5] | outcome [7]

ON=C1CCCCC1
inactive: Potency [1] | Potency [2] | Potency [3] | outcome [4] | Potency [5] | Potency [6] | outcome [7]

O=C1OC(=O)c2c(Br)c(Br)c(Br)c(Br)c21
inactive: Potency [1] | Potency [2] | Potency [3] | outcome [4] | Potency [5] | Potency [6] | outcome [7]

O=[N+]([O-])c1ccc(NCCO)c(OCCO)c1
inactive: Potency [1] | Potency [2] | Potency [3] | outcome [4] | Potency [6] | outcome [7]

NS(=O)(=O)O
inactive: Potency [1] | Potency [2] | Potency [3] | outcome [4] | Potency [5] | Potency [6] | outcome [7]
